# Results from PubChem BioAssay.
# Active and inactive are the calls of the source.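 How the source made its calls, unless noted: active means inhibition above 20% together with a positive visual image hit; inconclusive means visual image hit but inhibition not above 20%; inactive means no visual image hit.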
# Assays:
# [1] = inhibitors of TNFa-induced NFkB p65 translocation, primary screen, imaging, HUVEC, MLSMR starter and 10KST1 sets (AID 438); conditions: HUVEC TNFa-induced p65 nuclear translocation; cell count: measured here: nuclei count (cytotoxicity indicator), at 2.08 µM; inhibition: at 2 µM, stronger effect = higher value, 0% TNFa-plus-vehicle, 100% no-TNFa wells;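 further: compound added about 3h40 before a 20 min TNFalpha stimulation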;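 on inhibition: signal is the nuclear over cytoplasmic p65 intensity ratio per well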
# [2] = reduction of polyQ htt aggregates in cells – imaging, exon1htt(103Q)mCFP cells, high-content imaging, primary screen (AID 483;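 active means visual image review flags a hit and inhibition of aggregation exceeds 20%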;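 further: compound exposure lasted 3 days before fixation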;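 on nuclei count: percent of the per-plate median nuclei count of sample wells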); conditions: exon1htt(103Q)mCFP cell line, aggregate imaging, at 2 µM; inhibition of aggregation: stronger effect = higher value; nuclei count: measured here: cell count, toxicity
# [3] = endothelial E-selectin expression blockers – imaging, HUVEC, immunofluorescence, MLSMR starter and 10KST1 sets, primary screen (AID 487;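 active means visually confirmed hit in the image check and inhibition above 20%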;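 on inhibition: signal is fraction of cell area covered by stained E-selectin grains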;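 on nuclei count: 100% = median nuclei count of all wells on the same plate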); conditions: HUVEC TNFalpha-induced E-selectin immunofluorescence imaging, at 2 µM; inhibition: stronger effect = higher value; nuclei count: measured here: cell number, toxicity
# [4] = molecular target: Voltage-gated potassium channel subunit beta-2 (Rattus norvegicus) (UniProt P62483); experiment: inhibitors of rat Kvbeta2 reductase activity – biochemical, NADPH fluorescence, primary screen (AID 622;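 active means fluorescence slope higher than the sample average by over 3 SD, cut at about -0.22 in these data, passing the limit was not always enough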;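 further: slope of raw intensity against log time taken from 70 to 1610 s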); conditions: recombinant KvBeta, 4-cyanobenzaldehyde reduction, at 10 µM, stronger effect = higher value
# [5] = molecular target: Voltage-gated potassium channel subunit beta-2 (Rattus norvegicus) (UniProt P62483); experiment: enhancers of rat Kvbeta2 NADPH turnover – biochemical, NADPH fluorescence, primary screen (AID 623;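 active means NADPH fluorescence slope more negative than the mean of all samples by about 3 SD, 99.7% confidence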;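 further: fluorescence intensity change per second fitted from 20 to 320 s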); conditions: Recombinant KvBeta, NADPH fluorescence decrease slope, 10 min; at 10 µM; stronger effect = lower value
# [6] = molecular target: Alpha-2C adrenergic receptor (Homo sapiens) (UniProt P18825); experiment: compounds altering alpha2C-coupled GIRK flux – cell-based, HEK293 alpha2C/GIRK1/2, thallium flux, primary screen (AID 624;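 active means fluorescence slope after compound addition differing from the mean of all screened samples at 99.7% confidence, in either direction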;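 further: slope of fluorescence ratio to pre-addition baseline per second over 15 to 24 s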); conditions: thallium flux BTC fluorescence, at 10 µM, actives lie on both sides
# [7] = TLR3 IRF3 reporter activation blockers – cell-based, poly I:C stimulus, luciferase, 10K MLSCN set, primary screen (AID 602277;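 active means inhibition of the reporter signal at or above 50%; inactive means inhibition below 50%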); conditions: HEK293-TLR3 RL24 IRF3 luciferase reporter, at 10 µM, stronger effect = higher value
# [8] = molecular target: Muscarinic acetylcholine receptor M4 (Homo sapiens) (UniProt P08173); experiment: M4-linked GIRK flux change, two-sided – cell-based, HEK293 M4/GIRK, thallium flux, BTC-AM, M4 allosteric agonist project, primary screen (AID 625;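 active means fluorescence slope after compound addition differing from the mean of all tested samples at 99.7% confidence, mostly higher but some lower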;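 further: thallium influx through GIRK channels coupled to M4 in HEK293 cells with BTC-AM dye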); conditions: at 10 µM, actives lie on both sides
# [9] = blockers of RIG-like receptor reporter activation – cell-based, Sendai virus stimulus, luciferase, 10K MLSCN set, TLR/RLR signaling modifier project, primary screen (AID 602276;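 active means inhibition at or above 50% at 10 µM; inactive means inhibition below 50%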;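 further: firefly luciferase from ISG56 promoter only with Renilla not read in this screen; 0% = Sendai virus plus DMSO and 100% = medium plus DMSO without virus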); conditions: HEK293 RL24 IRF3 luciferase reporter, at 10 µM, stronger effect = higher value
# [10] = inhibitors of larval lipid processing in zebrafish, primary screen, whole organism, PED6 fluorescence, gall bladder and intestine (AID 686;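 active means a full or partial loss of lipid-probe fluorescence in the fish gall bladder, intestine or both, judged by eye; inactive means no fluorescence loss, or compound toxic to the fish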;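 further: larvae 5 to 7 days old with five fish per well; signal comes from phospholipase A2 cleavage of quenched PED6 carried via bile; overnight exposure to compound and PED6 before scoring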); conditions: Zebrafish larvae PED6 lipid processing, fluorescence scoring; screened at 20 µM (by protocol)
# Muscarinic acetylcholine receptor M4 (Homo sapiens), sequence (P08173 whole entry, looked up): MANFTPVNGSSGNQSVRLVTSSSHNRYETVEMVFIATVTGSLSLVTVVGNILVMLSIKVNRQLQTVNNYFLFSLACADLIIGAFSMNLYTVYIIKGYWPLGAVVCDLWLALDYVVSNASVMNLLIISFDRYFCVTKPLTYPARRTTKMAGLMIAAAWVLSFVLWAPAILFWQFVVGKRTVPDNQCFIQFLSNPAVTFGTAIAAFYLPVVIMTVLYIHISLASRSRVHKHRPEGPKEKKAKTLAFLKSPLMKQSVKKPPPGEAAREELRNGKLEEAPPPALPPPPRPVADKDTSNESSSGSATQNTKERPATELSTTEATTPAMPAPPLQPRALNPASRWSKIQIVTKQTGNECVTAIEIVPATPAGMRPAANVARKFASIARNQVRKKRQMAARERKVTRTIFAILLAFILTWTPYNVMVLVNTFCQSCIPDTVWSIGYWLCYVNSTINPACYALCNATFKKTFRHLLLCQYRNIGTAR
# Voltage-gated potassium channel subunit beta-2 (Rattus norvegicus), sequence (P62483 whole entry, looked up): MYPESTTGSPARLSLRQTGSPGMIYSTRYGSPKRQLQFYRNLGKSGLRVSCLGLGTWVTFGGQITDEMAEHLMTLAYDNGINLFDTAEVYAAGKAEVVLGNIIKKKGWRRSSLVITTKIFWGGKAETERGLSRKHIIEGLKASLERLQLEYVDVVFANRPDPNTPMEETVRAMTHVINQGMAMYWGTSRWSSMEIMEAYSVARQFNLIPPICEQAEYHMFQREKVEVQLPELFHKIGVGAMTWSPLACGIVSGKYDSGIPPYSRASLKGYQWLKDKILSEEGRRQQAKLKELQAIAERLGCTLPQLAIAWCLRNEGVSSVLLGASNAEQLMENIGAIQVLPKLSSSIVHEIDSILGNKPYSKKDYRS
# Alpha-2C adrenergic receptor (Homo sapiens), sequence (P18825 whole entry, looked up): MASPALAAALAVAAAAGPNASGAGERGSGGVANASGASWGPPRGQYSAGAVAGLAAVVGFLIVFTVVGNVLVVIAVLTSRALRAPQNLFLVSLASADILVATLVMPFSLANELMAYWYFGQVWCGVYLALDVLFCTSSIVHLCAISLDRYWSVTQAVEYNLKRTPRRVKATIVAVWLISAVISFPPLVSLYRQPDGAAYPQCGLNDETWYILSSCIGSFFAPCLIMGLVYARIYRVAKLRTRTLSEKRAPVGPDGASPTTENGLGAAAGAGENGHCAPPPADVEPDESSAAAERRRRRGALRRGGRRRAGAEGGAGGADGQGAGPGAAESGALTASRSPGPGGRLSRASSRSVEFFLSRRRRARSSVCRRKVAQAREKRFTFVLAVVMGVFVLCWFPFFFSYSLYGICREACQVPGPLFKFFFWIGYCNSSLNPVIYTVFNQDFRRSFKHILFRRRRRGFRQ
SMILES,cell count [1],inhibition [1],inhibition of aggregation [2],nuclei count [2] [%],inhibition [3],nuclei count [3] [%],fluorescence slope [4],NADPH fluorescence slope [5],slope [6],inhibition [7],fluorescence slope [8],inhibition [9],outcome [10]
COc1cccc(-c2cc(C(=O)Nc3cc(OC)c(OC)c(OC)c3)no2)c1,461,-4.5% (inactive),1.1% (inactive),55.1,-12.3% (inactive),97.2,-0.511 (inactive),-4.5e-05 (inactive),0.00712 (inactive),-2.13% (inactive),,,
Nc1nc(C(=O)N2CCOCC2)nn1S(=O)(=O)c1ccc(Cl)cc1,177,23.2% (active),-3.7% (inactive),103,,145,-0.59 (inactive),-2.7e-05 (inactive),,15.9% (inactive),0.00923 (inactive),11% (inactive),
CCc1ccccc1NC(=O)CN(c1cccc(OC)c1)S(C)(=O)=O,345,2.5% (inactive),-3.1% (inactive),99,-28.2% (inactive),111,-0.544 (inactive),-7.9e-05 (inactive),,-6.22% (inactive),0.00451 (inactive),-7.55% (inactive),
COCCn1c(N)c(C(=O)Nc2sc3c(c2C(=O)OC)CCCC3)c2nc3ccccc3nc21,670,14.9% (inactive),21.8% (inactive),84.1,5.1% (inactive),100,-0.57 (inactive),4.8e-06 (inactive),,9.11% (inactive),0.00595 (inactive),19.4% (inactive),
COc1ccccc1OCCn1c(=O)sc2ccccc21,478,9.8% (inactive),-14.7% (inactive),90.3,,152,-0.477 (inactive),1.7e-05 (inactive),,6.17% (inactive),0.0055 (inactive),1.53% (inactive),
O=C(O)CC(C(=O)OCCOc1ccccc1)N1CCOCC1 (centres undefined),504,6.4% (inactive),,,-77.1% (inactive),109,,,,,,,
O=C(Nc1nncs1)c1ccccc1NS(=O)(=O)c1cccs1,326,21.9% (inactive),5.1% (inactive),111,-44.6% (inactive),108,-0.0751 (inactive),-1.1e-05 (inactive),,-4.84% (inactive),0.00575 (inactive),-6.81% (inactive),
COc1cccc(-c2cc3nc4c(c(N5CCC6(CC5)OCCO6)n3n2)CCCC4)c1,479,10.2% (inactive),18.9% (inactive),98.9,,149,-0.401 (inactive),2.4e-05 (inactive),,-32.3% (inactive),0.00624 (inactive),-10.9% (inactive),
Cc1nnc(NC(=O)Nc2cccc(Cl)c2)s1,481,-9.3% (inactive),-4.3% (inactive),66.7,9.5% (inactive),114,-0.574 (inactive),-1.8e-05 (inactive),,-88.8% (inactive),0.00561 (inactive),-25% (inactive),
CC(C)C12CN3CC(C(C)C)(CN(C1)C3c1ccc3c(c1)OCO3)C2=O (centres undefined),412,10.8% (inactive),-9.1% (inactive),98.4,,,-0.304 (inactive),-1e-05 (inactive),0.00697 (inactive),20.8% (inactive),,11.3% (inactive),inactive
Cn1c(C(=O)NCC2CCCO2)cc2c(=O)[nH]c3ccccc3c21 (centres undefined),334,11.8% (inactive),-27.1% (inactive),114,47.5% (inactive),76.8,-0.355 (inactive),-5.9e-05 (inactive),,-5.12% (inactive),0.00794 (inactive),-11.9% (inactive),
